High-throughput results: PubChem, several laboratories
Mtb FBA inh: inhibits M. tuberculosis FBA enzyme. P9WQA3. AID 588726. 360,000 compounds, 2.3% hits. inhibition, % at 1 µM. purified M. tuberculosis FBA, fluorescence read-out; in the data active = inhibition above about 27%;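 also: 0% = vehicle and 100% = reference inhibitor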
Target sequence (P9WQA3 whole entry, looked up): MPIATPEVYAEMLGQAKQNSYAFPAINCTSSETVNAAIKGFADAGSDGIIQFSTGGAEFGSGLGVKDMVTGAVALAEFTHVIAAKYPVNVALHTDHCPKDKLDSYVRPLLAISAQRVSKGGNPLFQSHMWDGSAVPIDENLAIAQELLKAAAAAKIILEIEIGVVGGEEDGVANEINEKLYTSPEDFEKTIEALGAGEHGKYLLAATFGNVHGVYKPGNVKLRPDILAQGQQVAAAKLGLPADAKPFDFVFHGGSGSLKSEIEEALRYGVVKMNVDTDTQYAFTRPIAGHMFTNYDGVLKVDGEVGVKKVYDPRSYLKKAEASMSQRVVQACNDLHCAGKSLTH
Yp Topo-I inh: Y. pestis Topo-I inhibition via cleavage products; 360,000 compounds, 0.064% hits; Y. pestis Topo-I cleavage product accumulation, plate reader; activity, % at 10 µM; AID 504884; in the data active = activity above about 50%, passing the limit was not always enough
GDH-TPI counter-1: GDH-TPI coupled enzyme inhibition counter-screen. GDH-TPI coupled enzyme counterscreen, NADH absorbance. inhibition, % at 4.8 µM. 360,000 compounds, 1.2% hits; in the data active = inhibition above about 30%;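 also: 0% = DMSO wells and 100% = wells lacking the enzyme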
TcdB inh: blocks C. difficile toxin B glycohydrolase activity. P18177. TcdB glycohydrolase enzymatic assay, plate reader. inhibition, % at 9.99 µM. 350,000 compounds, 0.24% hits
PrPC surface inh: inhibitors of human cell surface prion protein PrPC; inhibition, % at 13.8 µM; 370,000 compounds, 0.43% hits; P04156; TR-FRET read-out; in the data active = inhibition above about 24%; also: 0% = median of the test wells and 100% = reference compound wells
Mtb FBA confirm: Mtb FBA inhibition, confirmed. AID 651616. 5,600 compounds, 78% hits. purified M. tuberculosis FBA, fluorescence read-out. shares compounds with Mtb FBA inh. inhibition, % at 1 µM; in the data active = inhibition above about 27%;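 also: 0% = vehicle wells and 100% = reference inhibitor wells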
GDH-TPI counter-2: GDH-TPI inhibition counter-screen for FBA inhibitors | shares compounds with Mtb FBA inh | GDH-TPI coupled enzyme counterscreen, fluorescence | inhibition, % at 1 µM | 5,600 compounds, 81% hits | AID 652141
GDH-TPI DR: inhibits GDH-TPI coupling enzymes in dose response; shares compounds with Mtb FBA inh; GDH-TPI coupled enzyme assay, fluorescence, artifact counterscreen; IC50, µM; 170 compounds, 79% hits; AID 652145; call rule not given here
Active calls of the source: *; x = not tested or not shown; + = active, no number. The list is not random: actives were taken first. Their share in the collection is about 3.2%. Rule as the data show it, unless noted: active = inhibition above about 10%; inactive = the rest.

SMILES | Mtb FBA inh | Yp Topo-I inh | GDH-TPI counter-1 | TcdB inh | PrPC surface inh | Mtb FBA confirm | GDH-TPI counter-2 | others
NC(=O)C1CCN(C(=O)CCNS(=O)(=O)c2ccccc2F)CC1 | 37* | 2 | -5 | 3 | -4 | 11 | 6 | GDH-TPI DR=>10
c1cncc(-c2noc(-c3cccc4ccccc34)n2)c1 | 28* | -1 | 4 | -8 | 8 | 22 | 20*
CN1C(=S)SC(N(O)C(=O)Nc2cccc3ccccc23)C1(C)C (stereo unspecified) | 44* | -11 | -5 | x | 2 | 35* | 25*
CC(C)NC(=O)Nc1ccc2c(c1)CC(=O)N([C@H](C)CO)C[C@@H](C)[C@H](CN(C)C(=O)Nc1cccc3ccccc13)O2 | x | x | x | 2 | x | x | x
C/C(=N\Nc1nc(-c2cc(C)ccc2C)cs1)c1cc2c(ccc3ccccc32)oc1=O | 29* | -4 | 12 | 0 | -5 | 69* | 43*
CC1(C)Cc2nc3sc4c(N(CCO)CCO)nnnc4c3cc2CO1 | 36* | 3 | 1 | 0 | 9 | + | 188*
Cc1ccc(S(=O)(=O)c2c(N)n(CCC(C)C)c3nc4ccccc4nc23)cc1 | 46* | 1 | 4 | x | 6 | 107* | 80*
C[C@@H]1CCCCO[C@@H](CN(C)S(=O)(=O)c2cccs2)[C@H](C)CN([C@@H](C)CO)C(=O)c2cc(NS(=O)(=O)c3cn(C)cn3)ccc2O1 | x | x | x | 1 | x | x | x
COc1ccc(C(=O)C2CCCN(Cc3cnc(C)s3)C2)cc1OC (stereo unspecified) | -2 | 4 | 0 | 0 | 3 | x | x
COc1ccccc1NC(=O)N1CC[C@@H]2[C@@H](CO)N(C)c3ccc(-c4ccc(F)cc4)cc3[C@@H]21 | x | x | x | -2 | x | x | x
C[C@@H]1CN([C@H](C)CO)C(=O)c2cc(C#CC3(O)CCCC3)cnc2O[C@H]1CN(C)C(=O)Cc1ccncc1 | x | x | x | 1 | x | x | x
Cc1ccc(S(=O)(=O)c2c(C)nn(C(C)(C)C)c2OC(=O)c2ccc(Br)o2)cc1 | -1 | 33 | 5 | x | -1 | x | x
N#Cc1nc(Cc2ccccc2)oc1N1CCC(C(N)=O)CC1 | -2 | 2 | 2 | x | -7 | x | x
CCOC(=O)c1[nH]c2ccc(OCC)cc2c1NC(=O)CN1CCCC(C)C1 (stereo unspecified) | 38* | 11 | 8 | x | 1 | 49* | 47*
O=C(CSc1ccc(Cl)cc1)Nc1cccc(-c2nc3ccccc3[nH]2)c1 | 35* | -5 | 17 | x | 0 | + | +
CC(=O)NCCNc1nc2cc(-c3ccc4c(ccn4C)c3)sc2c(=O)n1C | 33* | 12 | 11 | 0 | -3 | 78* | 83*
COc1ccccc1N1CCN(C(=O)c2cc3c(=O)n4ccccc4nc3s2)CC1 | 9 | 3 | 21 | 0 | -6 | x | x
N#Cc1c(N)oc(-c2ccccc2)c1-c1ccccc1 | 0 | 2 | 4 | x | -14 | x | x
Cc1cc(=O)n2c(nc3ccccc32)[nH]1 | 37* | -9 | -3 | x | 7 | 64* | 42*
CCOc1ccc(-c2cc(C)[n+](CCO)c(-c3ccc(OCC)cc3)c2)cc1 | 63* | 4 | 28 | 1 | -8 | 67* | 49*
CCCN(C)C[C@@H]1OCCCC[C@H](C)Oc2ccc(NS(C)(=O)=O)cc2C(=O)N([C@@H](C)CO)C[C@H]1C | x | x | x | 1 | x | x | x
COC1=Nc2ccccc2N2CCN=C12 | 66* | x | x | 1 | -3 | 12 | 7 | GDH-TPI DR=3.5*
CN(C)c1cccc(C(=O)OCc2cc(=O)oc3cc(O)ccc23)c1 | 55* | 1 | 12 | x | -5 | + | +
O=C(O)c1cccc(Nc2ncnc3ccccc23)c1 | 49* | -2 | 14 | 0 | 1 | 83* | 78*
Nc1c(S(=O)(=O)c2cccs2)c2nc3ccccc3nc2n1CCc1ccccc1 | x | x | x | x | 7 | x | x
SMILES | Mtb FBA inh | Yp Topo-I inh | GDH-TPI counter-1 | TcdB inh | PrPC surface inh | Mtb FBA confirm | GDH-TPI counter-2 | others
COc1cc2oc3ccc(C#Cc4ccccn4)cc3c(=O)c2cc1OC | 67* | 4 | 5 | 11* | 4 | -3 | -5
CCCCn1c(NC(C)=O)c(C#N)c2nc3ccccc3nc21 | 59* | -8 | 11 | x | -3 | 96* | 77*
CO[C@@H]1CC[C@@H]2CCOc3c(C#N)cccc3C(=O)N(C)[C@H](C)C(=O)N(C)C[C@@H]1O2 | x | x | x | -2 | x | x | x
Cc1ccccc1-c1coc2cc(O)ccc2c1=O | 48* | 0 | 20 | x | -4 | 97* | 81*
Cc1ccc(N2CC(NS(=O)(=O)c3cccnc3)CC2=O)cc1C (stereo unspecified) | 4 | -5 | -2 | 0 | 3 | x | x
C(=C\c1nccc2c1[nH]c1ccccc12)/c1ccccc1 | 91* | -23 | 7 | 1 | 14 | 11 | 0 | GDH-TPI DR=1.1*
CCCCNC(=O)N1CCC(CCC(=O)N(C)Cc2ccccc2)CC1 | 0 | -1 | 6 | -3 | 3 | x | x
O=C(/C=C/c1ccc2c(c1)OCCO2)c1ccccc1 | -1 | -3 | 14 | 1 | 9 | x | x
CN1C(=O)c2cc(NC(=O)C3CCCCC3)ccc2OC[C@@H]2O[C@@H](CC(=O)NCCc3ccncc3)CC[C@@H]21 | x | x | x | 0 | x | x | x
CCOc1ccc(N(C(C)C(=O)N2CCCC2)S(C)(=O)=O)cc1 (stereo unspecified) | -3 | 2 | 10 | 1 | -8 | x | x
CC(C)C#Cc1cnc2c(c1)C(=O)N([C@@H](C)CO)C[C@@H](C)[C@H](CN(C)C(=O)c1cnccn1)O2 | x | x | x | -8 | x | x | x
CCOC(=O)CCSc1nc(C)c2cc(OC)ccc2n1 | 36* | -3 | 0 | x | 14 | 140* | 116*
CC(=O)N1N=C(c2ccncc2)OC12CCCCCC2 | 77* | 0 | 7 | 0 | 0 | + | +
COc1ccc(CN2CC3(CCN(C(=O)C4CC4)CC3)c3c(n(C)c4cc(OC)ccc34)[C@H]2CO)cc1 | x | x | x | 0 | x | x | x
COC(=O)C1=CN(Cc2ccc(C)cc2)C=C(C(=O)OC)C1c1cc(OC)c(OC)c(OC)c1 | 33* | 43 | 12 | 1 | 1 | 91* | 73*
Nc1cc(N)cc(-c2nc3ccccc3o2)c1 | 2 | -15 | -5 | 2 | -15 | x | x
CC1=CC=CN2CC(O)CN=C12 (stereo unspecified) | 30* | -9 | 8 | x | 7 | + | +
